In PubChem BioAssay (Tox21):
Records with an inconclusive call do not appear. A call without a number means that no potency is given here. Activity calls are given as the source filed them. The call rests on the fitted dose curve; in most records, active means well fitted curve in the direction sought with a large enough effect in the repeat runs; inconclusive means weak or mixed curves; inactive means no such curve, though single readings can be large; an effect the other way counts as inactive or inconclusive.

Test system: not listed separately
Experiment: qHTS assay to identify small molecule antagonists of the androgen receptor (AR) signaling pathway using the MDA cell line in the presence of 0.5 nM R1881 - cell viability counter screen (AID 1259242); further: nearly all actives have a fitted effect of over 45% in size
Settings: MDA-kb2 viability, CellTiter-Fluor protease fluorescence, 16 h; series mostly up to 92.4 µM
In short: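 Live-cell protease fluorescence, CellTiter-Fluor, 30 min at 37C. Cells: MDA-kb2, 3,000/well, preincubated 5 hr. Compounds plus 0.5 nM R1881 final, 16 hr, 37C, 0% CO2.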

SMILES	Potency
COc1ccc(OC)c(OC)c1	inactive
CCCCCCCCCCCCCCC1CO1 (configuration not stated)	inactive
C=CCCCCCC	inactive
N#Cc1cc2ccccc2c2ccccc12	inactive
CCOC(=O)C1=NN(c2ccccc2)C(=O)C1	inactive
OCCC1CCCCN1 (configuration not stated)	inactive
CC(=O)/C=C/C1C(C)=CCCC1(C)C (configuration not stated)	inactive
CCCCCCCCN(C)C	inactive
O=C1CCCCCO1	inactive
Oc1ccc(O)c2c(O)cccc12	inactive
Cc1ccc(C(N)=O)cc1N	inactive
O=[N+]([O-])c1cccc(Cl)c1Cl	inactive
O=C(O)C1CCC(C(=O)O)CC1 (configuration not stated)	inactive
CC(C)(C)c1ccc(OCC2CO2)cc1 (configuration not stated)	inactive
O=C1c2cccc(O)c2C(=O)c2c(O)cc(CO)cc21	inactive
N#CCCNCCC#N	inactive
OCC1CC2CC1C1CCC(CO)C21 (configuration not stated)	inactive
Cc1occc1S	inactive
CC(=O)[C@@]1(O)CC[C@H]2[C@@H]3C[C@H](C)C4=CC(=O)CC[C@]4(C)[C@H]3CC[C@@]21C	inactive
C[Si](C)O[Si](C)(C)O[Si](C)(C)O[Si](C)C	inactive

SMILES	Potency
CN(C)CCCNCCCN	inactive
CCc1nn(C2CCCCC2)c2cc(C3(C#N)CCC(C(=O)O)CC3)ccc12 (configuration not stated)	inactive
FC(F)(F)C(F)(F)C(F)(F)C(F)(F)C(F)(F)C(F)(F)CCI	inactive
Cc1ncsc1CCO	inactive
CCOC(=O)CC(=O)c1cc(F)c(Cl)nc1Cl	inactive
ClC(Cl)(Cl)c1ccc(C(Cl)(Cl)Cl)cc1	inactive
O=C(Cl)c1c(Cl)cccc1Cl	inactive
O=S(=O)(O)c1ccc(O)c2ncccc12	inactive
CCCCCOC(=O)c1ccc(O)cc1	inactive
C#CCOC(=O)[C@@H](C)Oc1ccc(Oc2ncc(Cl)cc2F)cc1	inactive
CC1=CC(=O)/C(=C(/C)O)C(=O)O1	inactive
CCOC(=O)CC(C)C	inactive
COC(=O)C(C)=O	inactive
c1ccc(CNCc2ccccc2)cc1	inactive
SC1CCCC1	inactive
CCCCCCCCC(CO)CCCCCC (configuration not stated)	inactive
CCOc1ccc2[nH]cc(C(=O)NCc3ccccc3)c(=O)c2n1	inactive
CCCCCCCCCCCCC(=O)O	inactive
C1=Cc2ccccc2C1	inactive

Biological target: Estrogen receptor (Homo sapiens) (UniProt P03372)
Experiment: qHTS assay to identify small molecule antagonists of the estrogen receptor alpha (ER-alpha) signaling pathway using the BG1 cell line in the presence of 0.1 nM 17-beta-estradiol (AID 1259244); further: nearly all actives have a fitted effect of over 50% in size; further: potency means the concentration at half of the fitted maximal effect
Settings: VM7Luc4E2 (BG1) ERE-luciferase, antagonist mode, 0.1 nM E2, 22 h; series mostly up to 92.4 µM
In short: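 Luminescence after ONE-Glo (30 min, room temperature) measured ERE-luciferase activity in VM7Luc4E2 cells treated 22 h with compound and 0.1 nM final 17beta-estradiol as stimulator.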

Estrogen receptor (Homo sapiens), sequence (P03372 whole entry, looked up): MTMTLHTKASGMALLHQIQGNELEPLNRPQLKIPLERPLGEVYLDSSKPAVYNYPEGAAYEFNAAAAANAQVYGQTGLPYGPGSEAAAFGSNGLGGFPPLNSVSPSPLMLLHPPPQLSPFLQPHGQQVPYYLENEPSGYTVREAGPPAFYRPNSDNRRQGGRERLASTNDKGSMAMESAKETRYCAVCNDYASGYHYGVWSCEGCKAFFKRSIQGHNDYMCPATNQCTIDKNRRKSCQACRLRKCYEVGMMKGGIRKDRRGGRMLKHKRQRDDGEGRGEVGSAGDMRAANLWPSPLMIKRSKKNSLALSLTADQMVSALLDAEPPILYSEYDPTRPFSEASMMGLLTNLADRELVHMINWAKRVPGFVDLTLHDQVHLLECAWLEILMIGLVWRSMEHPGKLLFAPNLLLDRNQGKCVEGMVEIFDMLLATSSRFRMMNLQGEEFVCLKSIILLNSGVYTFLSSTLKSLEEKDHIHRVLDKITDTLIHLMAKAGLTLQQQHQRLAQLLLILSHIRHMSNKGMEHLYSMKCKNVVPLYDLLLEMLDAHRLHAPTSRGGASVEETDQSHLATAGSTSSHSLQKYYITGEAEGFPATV

SMILES	Potency
COc1ccc(OC)c(OC)c1	inactive
CCCCCCCCCCCCCCC1CO1 (configuration not stated)	inactive
C=CCCCCCC	inactive
N#Cc1cc2ccccc2c2ccccc12	inactive
CCOC(=O)C1=NN(c2ccccc2)C(=O)C1	inactive
OCCC1CCCCN1 (configuration not stated)	inactive
CC(=O)/C=C/C1C(C)=CCCC1(C)C (configuration not stated)	inactive
CCCCCCCCN(C)C	inactive
O=C1CCCCCO1	inactive
Oc1ccc(O)c2c(O)cccc12	inactive
Cc1ccc(C(N)=O)cc1N	inactive
O=[N+]([O-])c1cccc(Cl)c1Cl	inactive
O=C(O)C1CCC(C(=O)O)CC1 (configuration not stated)	inactive
CC(C)(C)c1ccc(OCC2CO2)cc1 (configuration not stated)	inactive
O=C1c2cccc(O)c2C(=O)c2c(O)cc(CO)cc21	inactive
N#CCCNCCC#N	inactive
OCC1CC2CC1C1CCC(CO)C21 (configuration not stated)	inactive
Cc1occc1S	inactive
CC(=O)[C@@]1(O)CC[C@H]2[C@@H]3C[C@H](C)C4=CC(=O)CC[C@]4(C)[C@H]3CC[C@@]21C	inactive
C[Si](C)O[Si](C)(C)O[Si](C)(C)O[Si](C)C	inactive

SMILES	Potency
CN(C)CCCNCCCN	inactive
CCc1nn(C2CCCCC2)c2cc(C3(C#N)CCC(C(=O)O)CC3)ccc12 (configuration not stated)	inactive
FC(F)(F)C(F)(F)C(F)(F)C(F)(F)C(F)(F)C(F)(F)CCI	inactive
Cc1ncsc1CCO	inactive
CCOC(=O)CC(=O)c1cc(F)c(Cl)nc1Cl	inactive
ClC(Cl)(Cl)c1ccc(C(Cl)(Cl)Cl)cc1	inactive
O=C(Cl)c1c(Cl)cccc1Cl	inactive
O=S(=O)(O)c1ccc(O)c2ncccc12	inactive
CCCCCOC(=O)c1ccc(O)cc1	inactive
C#CCOC(=O)[C@@H](C)Oc1ccc(Oc2ncc(Cl)cc2F)cc1	inactive
CC1=CC(=O)/C(=C(/C)O)C(=O)O1	inactive
CCOC(=O)CC(C)C	inactive
COC(=O)C(C)=O	inactive
c1ccc(CNCc2ccccc2)cc1	inactive
SC1CCCC1	inactive
CCCCCCCCC(CO)CCCCCC (configuration not stated)	inactive
CCOc1ccc2[nH]cc(C(=O)NCc3ccccc3)c(=O)c2n1	54.5 µM (active)
CCCCCCCCCCCCC(=O)O	inactive
C1=Cc2ccccc2C1	inactive

Test system: not listed separately
Experiment: qHTS assay to identify small molecule HDAC inhibitors (AID 1259364); further: potency means the concentration at half of the fitted maximal effect;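 further: wild-type HCT-116 cells with endogenous class I/II HDAC activity; nearly all actives have a fitted effect of over 45% in size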
Settings: HCT-116 HDAC-Glo I/II luminescence, 2 h; series mostly up to 92.4 µM
In short: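 HCT-116 (wild type), 1,500 cells/well, overnight; compound 2 hr 37C 5% CO2; HDAC-Glo I/II reagent 30 min RT; luminescence readout.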

SMILES	Potency
COc1ccc(OC)c(OC)c1	inactive
CCCCCCCCCCCCCCC1CO1 (configuration not stated)	inactive
C=CCCCCCC	inactive
N#Cc1cc2ccccc2c2ccccc12	inactive
CCOC(=O)C1=NN(c2ccccc2)C(=O)C1	inactive
OCCC1CCCCN1 (configuration not stated)	inactive
CC(=O)/C=C/C1C(C)=CCCC1(C)C (configuration not stated)	inactive
CCCCCCCCN(C)C	inactive
O=C1CCCCCO1	inactive
Oc1ccc(O)c2c(O)cccc12	inactive
Cc1ccc(C(N)=O)cc1N	inactive
O=[N+]([O-])c1cccc(Cl)c1Cl	inactive
O=C(O)C1CCC(C(=O)O)CC1 (configuration not stated)	inactive
CC(C)(C)c1ccc(OCC2CO2)cc1 (configuration not stated)	inactive
O=C1c2cccc(O)c2C(=O)c2c(O)cc(CO)cc21	inactive
N#CCCNCCC#N	inactive
OCC1CC2CC1C1CCC(CO)C21 (configuration not stated)	inactive
Cc1occc1S	inactive
CC(=O)[C@@]1(O)CC[C@H]2[C@@H]3C[C@H](C)C4=CC(=O)CC[C@]4(C)[C@H]3CC[C@@]21C	inactive
C[Si](C)O[Si](C)(C)O[Si](C)(C)O[Si](C)C	inactive

SMILES	Potency
CN(C)CCCNCCCN	inactive
CCc1nn(C2CCCCC2)c2cc(C3(C#N)CCC(C(=O)O)CC3)ccc12 (configuration not stated)	inactive
FC(F)(F)C(F)(F)C(F)(F)C(F)(F)C(F)(F)C(F)(F)CCI	inactive
Cc1ncsc1CCO	inactive
CCOC(=O)CC(=O)c1cc(F)c(Cl)nc1Cl	inactive
ClC(Cl)(Cl)c1ccc(C(Cl)(Cl)Cl)cc1	inactive
O=C(Cl)c1c(Cl)cccc1Cl	inactive
O=S(=O)(O)c1ccc(O)c2ncccc12	inactive
CCCCCOC(=O)c1ccc(O)cc1	24.6 µM (active)
C#CCOC(=O)[C@@H](C)Oc1ccc(Oc2ncc(Cl)cc2F)cc1	inactive
CC1=CC(=O)/C(=C(/C)O)C(=O)O1	inactive
CCOC(=O)CC(C)C	inactive
COC(=O)C(C)=O	inactive
c1ccc(CNCc2ccccc2)cc1	inactive
SC1CCCC1	inactive
CCCCCCCCC(CO)CCCCCC (configuration not stated)	inactive
CCOc1ccc2[nH]cc(C(=O)NCc3ccccc3)c(=O)c2n1	inactive
CCCCCCCCCCCCC(=O)O	inactive
C1=Cc2ccccc2C1	inactive
